Each structure is given as a SMILES string. Results filed as inconclusive are left out. The source made the active and inactive calls. How the source made its calls, unless noted: active means hit-call score of the fitted dose curve at least 0.9, where 1 is the maximum; inactive means score below 0.9.

Assay [1] deals with Paired box protein Pax-6 (Homo sapiens) (UniProt P26367). The assay is described as follows: ATG_Pax6_CIS: Attagene CIS-FACTORIAL HepG2 Assay for human Paired Box 6 (PAX6) (AID 2282956). Particulars: HepG2 CIS-FACTORIAL PAX6 reporter transcription, RNA readout; actives raise or lower the signal. The essentials: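 Fluorescent RT-PCR products separated by capillary electrophoresis report PAX6-linked promoter mRNA in HepG2 cells 24 h post-dose. Curves fitted bidirectionally, DMSO as negative control.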

Assay [2] is described as follows: ATG_PXRE_CIS: Attagene CIS-FACTORIAL HepG2 Assay for human Pregnane X Receptor Element (PXRE) (AID 2282957). Particulars: HepG2 Attagene CIS-FACTORIAL PXRE reporter, mRNA; actives raise or lower the signal. The essentials: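 Endogenous transcription factor activity in HepG2 was gauged through induction of reporter mRNA driven by a cis-regulating promoter element, sampled 24 h post-treatment. Activity was fitted in both directions against DMSO negative control.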

Assay [3] can be described thus: ATG_RORE_CIS: Attagene CIS-FACTORIAL HepG2 Assay for human RAR-related Orphan Receptor Element (RORE) (AID 2282959). Particulars: HepG2 Attagene cis-factorial RORE reporter, mRNA; actives raise or lower the signal. The essentials:
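HepG2 cells carrying transiently transfected cis-regulated reporter units; RORE-driven reporter mRNA quantified 24 h post-dosing by RT-PCR, 6-FAM primer extension, HpaI digestion and capillary electrophoresis. Bidirectional fit versus DMSO.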

A short description of assay [4]: ATG_Sox_CIS: Attagene CIS-FACTORIAL HepG2 Assay for human SRY-box transcription factor (SOX) (AID 2282960). To be noted: HepG2 Attagene cis-factorial SOX reporter, mRNA; actives raise or lower the signal. The procedure, abridged: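 HepG2 cells transiently transfected with multiple cis-regulated reporter units, then dosed for 24 h. Reporter mRNA quantified by RT-PCR, fluorescent labelling, HpaI digestion and capillary electrophoresis; bidirectional fit versus DMSO.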

In assay [5] the target is Transcription factor Sp1 (Homo sapiens) (UniProt P08047). The assay is described as follows: ATG_Sp1_CIS: Attagene CIS-FACTORIAL HepG2 Assay for human Specificity Protein 1 (Sp1) (AID 2282961). Particulars: HepG2 Sp1 cis-reporter transcription, actives raise or lower the signal. The essentials: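 HepG2 cells transiently transfected with multiplexed cis-regulated reporter constructs, chemical exposure 24 h. Reporter mRNA quantified by RT-PCR with capillary electrophoresis; bidirectional fit relative to DMSO.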

Assay [6] in a line: ATG_SREBP_CIS: Attagene CIS-FACTORIAL HepG2 Assay for human Sterol Regulatory Element Binding (SREBP) (AID 2282962). To be noted: HepG2 Attagene cis-factorial SREBP reporter, mRNA; actives raise or lower the signal. The procedure, abridged: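 Endogenous factor activity is measured in HepG2 through multiplexed reporter units under cis-element control. Following a 24 h incubation, reporter transcripts are reverse-transcribed, PCR-amplified and sized by capillary electrophoresis; activity is fitted in both directions relative to DMSO.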

Assay [7] in a line: ATG_TA_CIS: Attagene CIS-FACTORIAL HepG2 Assay for human TA Basal Promoter (AID 2282964). Particulars: HepG2 Attagene CIS-factorial TA basal promoter reporter; actives raise or lower the signal. The procedure, abridged: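 Steps: transfect HepG2 with MRTUs; dose 24 h; isolate RNA, DNase-treat, reverse-transcribe; PCR and FAM-label reporter cDNA; digest with HpaI 2h at 37 C; run capillary electrophoresis. Activity fitted both directions against DMSO.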

The nature of assay [8]: ATG_TCF_b_cat_CIS: Attagene CIS-FACTORIAL HepG2 Assay for human T-Cell-Factor with beta-catenin (TCF/b-cat) (AID 2282965). To be noted: HepG2 TCF/beta-catenin cis-reporter transcription, actives raise or lower the signal. The essentials: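 In this cis-format system, transfected HepG2 cells report endogenous transcription factor activity. Readout after 24 h exposure is reporter transcript abundance from RT-PCR and capillary electrophoresis, analysed for gain or loss of signal versus DMSO.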

Assay [9] is described as follows: ATG_TGFb_CIS: Attagene CIS-FACTORIAL HepG2 Assay for human Transforming Growth Factor (TGF) (AID 2282967). Particulars: HepG2 Attagene CIS TGFb reporter, mRNA transcription; actives raise or lower the signal. The procedure, abridged:
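Cells were dosed for 24 hours, after which total RNA was reverse-transcribed and reporter sequences amplified, labeled and sized by capillary electrophoresis. Activity was fitted in both directions against DMSO.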

Assay [10] is described as follows: ATG_VDRE_CIS: Attagene CIS-FACTORIAL HepG2 Assay for human Vitamin D Receptor Element (VDRE) (AID 2282968). To be noted: HepG2 VDRE cis-reporter transcription, actives raise or lower the signal. The procedure, abridged: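 Steps: transfect HepG2 with multiple reporter transcription units; dose chemicals 24 h; isolate RNA; RT-PCR; label with 6-FAM primer extension; HpaI digest; capillary electrophoresis. Curves fitted both directions against DMSO.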

Assay [11] has as its target Estrogen receptor (Homo sapiens) (UniProt P03372). The assay is described as follows: ATG_ERa_TRANS: Attagene TRANS-FACTORIAL HepG2 Assay for human Estrogen Receptor alpha (ERa) (AID 2282970; active means hit-call score of the fitted dose curve at least 0.9, where 1 is the maximum). Particulars: HepG2 Attagene TRANS ERa GAL4 reporter, mRNA. The procedure, abridged:
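Transfected HepG2 cells carrying GAL4-UAS-driven reporter units were dosed for 24 hours. Total RNA was reverse-transcribed, reporter sequences PCR-amplified, FAM-labelled, HpaI-digested and resolved by capillary electrophoresis. Increases over DMSO control defined activity.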

The target in assay [12] is Steroid hormone receptor ERR1 (Homo sapiens) (UniProt P11474). As to the kind of experiment: ATG_ERRa_TRANS: Attagene TRANS-FACTORIAL HepG2 Assay for human Estrogen-Related Receptor alpha (ERRa) (AID 2282971; active means hit-call score of the fitted dose curve at least 0.9, where 1 is the maximum). Particulars: HepG2 Attagene TRANS reporter, ERRa transactivation. The procedure, abridged:
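HepG2 cells were transiently transfected with multiple GAL4-UAS reporter units, then dosed with compound for 24 h. Total RNA was reverse-transcribed, reporter cDNA PCR-amplified and fluorescently labelled, and fragments resolved by capillary electrophoresis; induction was compared with DMSO.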

In assay [13] the target is X-box-binding protein 1 (Homo sapiens) (UniProt P17861). As to the kind of experiment: ATG_Xbp1_CIS: Attagene CIS-FACTORIAL HepG2 Assay for human X-box Binding Protein 1 (XBP1) (AID 2282972). Particulars: HepG2 XBP1 cis-element reporter, Attagene multiplex; actives raise or lower the signal. The procedure, abridged: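 Multiplexed cis-reporter readout in transfected HepG2 liver cells. Exposure lasted 24 hours. Activity in either direction was fitted against DMSO as negative control and baseline.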

Assay [14] can be described thus: ATG_M_19_TRANS: Attagene TRANS-FACTORIAL HepG2 Assay for M19 Transcription Factor (Internal Marker) (AID 2282974; active means hit-call score of the fitted dose curve at least 0.9, where 1 is the maximum). To be noted: HepG2 Attagene TRANS-FACTORIAL M19 internal marker reporter. The essentials:
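HepG2 transiently transfected with GAL4-UAS multiplex reporter constructs, exposed 24 h; reporter RNA quantified by RT-PCR, 6-FAM labeling, HpaI digestion and capillary electrophoresis; internal background marker fitted upward versus DMSO.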

Assay [15] is described as follows: ATG_TAL_CIS: Attagene CIS-FACTORIAL HepG2 Assay for human TAL Basal Promoter (AID 2282966).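 Further: background control endpoint measuring basal TAL promoter reporter mRNA not a specific factor.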 To be noted: HepG2 Attagene cis-factorial TAL promoter reporter; actives raise or lower the signal. The essentials: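 Endogenous transcription-factor activity is sensed in HepG2 cells through transfected cis-promoter reporter constructs. After 24 h dosing, reporter transcripts are quantified by RT-PCR and capillary electrophoresis. Gain or loss of signal is fitted relative to DMSO.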

The nature of assay [16]: ATG_GAL4_TRANS: Attagene TRANS-FACTORIAL HepG2 Assay for GAL4 (Internal Marker) (AID 2282976; active means hit-call score of the fitted dose curve at least 0.9, where 1 is the maximum). Particulars: HepG2 Attagene TRANS GAL4 internal marker reporter. The essentials:
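Fluorescence from capillary electrophoresis of labelled RT-PCR products quantifies reporter mRNA induction after 24 h dosing of HepG2 cells carrying transfected GAL4-UAS reporter transcription units. Vehicle DMSO serves as baseline.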

Assay [17] in a line: ATG_PPRE_CIS: Attagene CIS-FACTORIAL HepG2 Assay for human Peroxisome Proliferator-activated Response Element (PPRE) (AID 2282958). To be noted: HepG2 PPRE cis-element reporter, Attagene transcription factor profiling; actives raise or lower the signal. The essentials:
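HepG2 cells are transiently transfected with multiplexed cis-promoter reporter units to report endogenous PPAR activity. After 24 h dosing, reporter mRNA is read by RT-PCR and capillary electrophoresis. Fitting is bidirectional against DMSO.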

Assay [18] has as its target Signal transducer and activator of transcription 3 (Homo sapiens) (UniProt P40763). The assay is described as follows: ATG_STAT3_CIS: Attagene CIS-FACTORIAL HepG2 Assay for human Signal Transducer and Activator of Transcription 3 (STAT3) (AID 2282963). To be noted: HepG2, Attagene cis-factorial STAT3 reporter transcription; actives raise or lower the signal. The procedure, abridged:
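HepG2, MRTU-transfected, 24 h dosing. RNA → RT → PCR → FAM label → HpaI → CE. Bidirectional fit vs DMSO.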

Estrogen receptor (Homo sapiens), sequence (P03372 whole entry, looked up, the tested form may be a part): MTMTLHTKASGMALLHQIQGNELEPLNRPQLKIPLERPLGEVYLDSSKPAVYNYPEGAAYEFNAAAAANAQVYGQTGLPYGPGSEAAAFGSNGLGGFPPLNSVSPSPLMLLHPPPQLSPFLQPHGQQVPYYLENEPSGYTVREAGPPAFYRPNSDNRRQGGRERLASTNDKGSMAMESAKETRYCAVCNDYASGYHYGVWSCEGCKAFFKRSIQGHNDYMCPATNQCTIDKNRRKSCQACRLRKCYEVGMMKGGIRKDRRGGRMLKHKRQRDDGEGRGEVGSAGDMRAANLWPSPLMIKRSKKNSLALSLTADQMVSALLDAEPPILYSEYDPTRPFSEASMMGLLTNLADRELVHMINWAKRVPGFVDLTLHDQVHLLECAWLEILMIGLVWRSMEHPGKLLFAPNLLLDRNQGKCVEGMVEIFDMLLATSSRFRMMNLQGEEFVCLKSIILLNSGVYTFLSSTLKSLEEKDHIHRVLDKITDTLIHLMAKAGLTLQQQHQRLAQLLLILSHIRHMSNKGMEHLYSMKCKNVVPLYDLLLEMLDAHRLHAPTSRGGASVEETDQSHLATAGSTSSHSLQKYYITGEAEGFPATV
X-box-binding protein 1 (Homo sapiens), sequence (P17861 whole entry, looked up): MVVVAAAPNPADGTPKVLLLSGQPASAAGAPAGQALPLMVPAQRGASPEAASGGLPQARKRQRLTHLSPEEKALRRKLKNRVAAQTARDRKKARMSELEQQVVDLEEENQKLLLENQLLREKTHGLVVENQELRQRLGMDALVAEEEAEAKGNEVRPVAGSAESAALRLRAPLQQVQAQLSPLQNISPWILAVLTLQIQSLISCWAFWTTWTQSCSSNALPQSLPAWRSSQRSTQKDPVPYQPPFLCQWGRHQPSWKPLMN
Paired box protein Pax-6 (Homo sapiens), sequence (P26367 whole entry, looked up): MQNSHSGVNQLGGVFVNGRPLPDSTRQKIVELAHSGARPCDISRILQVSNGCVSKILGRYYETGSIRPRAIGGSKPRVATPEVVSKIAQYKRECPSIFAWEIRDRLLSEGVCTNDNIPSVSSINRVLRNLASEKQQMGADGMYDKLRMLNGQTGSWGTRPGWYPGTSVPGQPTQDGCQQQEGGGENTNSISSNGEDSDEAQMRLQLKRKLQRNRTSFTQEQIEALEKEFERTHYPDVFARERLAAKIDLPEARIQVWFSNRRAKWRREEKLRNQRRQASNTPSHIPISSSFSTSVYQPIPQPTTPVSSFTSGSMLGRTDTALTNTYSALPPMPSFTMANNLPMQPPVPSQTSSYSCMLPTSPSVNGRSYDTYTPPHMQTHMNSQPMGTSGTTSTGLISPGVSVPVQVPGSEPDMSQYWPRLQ
Signal transducer and activator of transcription 3 (Homo sapiens), sequence (P40763 whole entry, looked up): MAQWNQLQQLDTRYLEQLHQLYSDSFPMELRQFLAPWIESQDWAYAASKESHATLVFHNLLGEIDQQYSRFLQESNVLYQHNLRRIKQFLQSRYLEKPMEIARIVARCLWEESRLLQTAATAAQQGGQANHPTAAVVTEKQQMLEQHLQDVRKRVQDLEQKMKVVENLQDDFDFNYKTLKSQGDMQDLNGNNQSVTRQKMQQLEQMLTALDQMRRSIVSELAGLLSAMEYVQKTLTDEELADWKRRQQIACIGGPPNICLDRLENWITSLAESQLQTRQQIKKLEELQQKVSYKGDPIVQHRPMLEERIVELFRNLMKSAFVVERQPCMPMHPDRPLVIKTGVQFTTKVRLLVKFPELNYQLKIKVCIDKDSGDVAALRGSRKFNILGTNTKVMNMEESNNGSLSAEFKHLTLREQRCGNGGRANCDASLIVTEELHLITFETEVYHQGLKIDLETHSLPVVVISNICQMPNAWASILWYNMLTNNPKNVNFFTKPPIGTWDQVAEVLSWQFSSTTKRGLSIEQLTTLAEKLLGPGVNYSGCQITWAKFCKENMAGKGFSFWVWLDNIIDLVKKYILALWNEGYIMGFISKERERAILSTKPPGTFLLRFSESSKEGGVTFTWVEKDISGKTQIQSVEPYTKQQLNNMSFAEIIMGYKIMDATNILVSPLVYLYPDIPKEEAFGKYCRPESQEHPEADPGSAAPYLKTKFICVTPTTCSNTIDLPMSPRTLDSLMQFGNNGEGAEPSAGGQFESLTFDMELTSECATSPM
Steroid hormone receptor ERR1 (Homo sapiens), sequence (P11474 whole entry, looked up, the tested form may be a part): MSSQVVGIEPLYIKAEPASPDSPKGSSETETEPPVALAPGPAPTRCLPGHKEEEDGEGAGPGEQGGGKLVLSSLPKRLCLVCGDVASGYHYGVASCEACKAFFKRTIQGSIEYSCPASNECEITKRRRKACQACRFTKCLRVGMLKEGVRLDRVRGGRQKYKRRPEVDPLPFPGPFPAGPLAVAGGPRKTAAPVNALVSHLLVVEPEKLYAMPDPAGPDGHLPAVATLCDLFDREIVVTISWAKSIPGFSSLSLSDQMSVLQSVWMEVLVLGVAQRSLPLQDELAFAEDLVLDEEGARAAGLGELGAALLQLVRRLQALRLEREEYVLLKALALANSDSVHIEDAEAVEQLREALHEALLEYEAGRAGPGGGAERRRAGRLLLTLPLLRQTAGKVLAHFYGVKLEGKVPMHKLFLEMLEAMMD
Transcription factor Sp1 (Homo sapiens), sequence (P08047 whole entry, looked up): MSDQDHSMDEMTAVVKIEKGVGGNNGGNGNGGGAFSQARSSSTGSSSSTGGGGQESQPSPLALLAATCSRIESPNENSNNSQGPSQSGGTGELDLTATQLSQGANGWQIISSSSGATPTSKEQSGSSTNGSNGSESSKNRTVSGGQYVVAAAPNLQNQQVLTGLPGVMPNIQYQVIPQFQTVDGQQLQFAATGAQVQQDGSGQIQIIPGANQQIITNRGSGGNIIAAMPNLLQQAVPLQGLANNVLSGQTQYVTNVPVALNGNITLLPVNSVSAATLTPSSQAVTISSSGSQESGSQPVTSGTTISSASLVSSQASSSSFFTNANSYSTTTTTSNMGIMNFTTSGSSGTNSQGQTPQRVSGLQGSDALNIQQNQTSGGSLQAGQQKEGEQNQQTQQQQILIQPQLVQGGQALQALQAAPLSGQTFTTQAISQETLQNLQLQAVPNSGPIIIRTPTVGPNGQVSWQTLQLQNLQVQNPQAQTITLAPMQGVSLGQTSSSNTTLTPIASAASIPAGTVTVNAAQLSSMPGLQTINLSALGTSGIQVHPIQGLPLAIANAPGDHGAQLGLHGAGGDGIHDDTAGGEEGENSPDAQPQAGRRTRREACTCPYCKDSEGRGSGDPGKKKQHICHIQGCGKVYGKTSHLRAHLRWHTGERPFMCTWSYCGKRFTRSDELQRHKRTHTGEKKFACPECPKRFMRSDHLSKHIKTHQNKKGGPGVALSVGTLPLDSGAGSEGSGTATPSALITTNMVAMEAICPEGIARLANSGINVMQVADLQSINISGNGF

As a reminder, the AC50 is the concentration at which the activity in the assay is half-maximal. `OC[C@@H](O)[C@H](O)[C@@H](O)[C@@H](O)CO`: the outcome in assay [1], in assay [3], in [4], in [5], in assay [6] and in assay [7] was inactive. In addition, the compound was classed as inactive in assay [8], in [9], in [10], in [12], in assay [13] and in assay [14]. Also, the AC50 in [2] was 37.2 µM (active); in assay [11] it was 13.8 µM (active).
As to `O=[N+]([O-])c1cc(N(CCO)CCO)ccc1NCCO`, the compound was called inactive in assay [1], in assay [2], in assay [3], in [4], in [5] and in assay [7]. For the same compound, the result in [8], in assay [15], in [9], in assay [10], in assay [13] and in assay [14] was inactive.
`CCOc1ccc(NC(C)=O)cc1`: the call in [1], in assay [2], in assay [3], in [4], in [5] and in [6] was inactive. Also, the call in [7], in [8], in assay [15], in assay [9], in [10] and in assay [13] was inactive. The call in assay [14] and in assay [16] was inactive.
Turning to `CC(C)C(=O)c1ccccc1`, the compound was classed as inactive in [1], in assay [17], in assay [3], in assay [4], in assay [5] and in assay [6]. Also, the call in [18], in assay [7], in [8], in assay [12], in [13] and in assay [14] was inactive. Besides, the outcome in assay [16] was inactive. In addition, the half-maximal activity concentration (AC50) in assay [11] was 0.604 µM (active).
As to `FC(F)(F)c1ccc(Cl)c(Cl)c1`, the compound was called inactive in assay [1], in assay [17], in assay [3], in assay [4], in assay [5] and in assay [6]. Moreover, the call in assay [18], in assay [7], in assay [8], in assay [15], in [9] and in assay [10] was inactive. For the same compound, the call in assay [11], in assay [13] and in [14] was inactive.
As for `CCCCCCC(O)CCOC(C)=O` (stereo unspecified), the compound was classed as inactive in [1], in assay [17], in [3], in assay [4], in assay [5] and in assay [6]. Also, the result in assay [7], in assay [9], in [10], in assay [11], in assay [12] and in [13] was inactive. The call in assay [16] was inactive.
In the case of `Brc1cc(Br)cc(Br)c1`, the result in [1], in [17], in [3], in assay [4], in [5] and in assay [18] was inactive. Also, the call in assay [7], in assay [8], in assay [15], in assay [11], in assay [12] and in [13] was inactive. Further, the values for the half-maximal activity concentration (AC50) in assay [9] and in assay [10] were 100 µM (active) and 65 µM (active), respectively.
As to `C[N+](C)(C)CCO`, the outcome in assay [1], in [17], in assay [3], in assay [4], in [5] and in assay [6] was inactive. In addition, the call in [18], in assay [7], in assay [8], in [15], in assay [9] and in assay [10] was inactive. In addition, the compound was classed as inactive in assay [13] and in assay [14].
For `Cc1ccccc1S`, the AC50 in assay [1] is 60.4 µM (active); in [4] it was 103 µM (active); in [5], 80.3 µM (active); in assay [6], 41.7 µM (active); in assay [8], 55.9 µM (active); in assay [13], 75.5 µM (active). The call in assay [17], in assay [3], in [18], in assay [7], in assay [15] and in assay [9] was inactive. Moreover, the result in [10], in [11] and in assay [14] was inactive.
`CCCO`: the compound was called inactive in assay [1], in assay [17], in assay [3], in assay [4], in [5] and in assay [6]. For the same compound, the call in [18], in assay [7], in assay [8], in assay [15], in assay [9] and in [10] was inactive. Also, the result in assay [13], in assay [14] and in [16] was inactive.
In the case of `CCOCC(C)O` (stereo unspecified), the call in assay [1], in assay [17], in [3], in [4], in [5] and in assay [6] was inactive. Besides, the result in assay [18], in assay [7], in assay [8], in [15], in [9] and in assay [10] was inactive. Moreover, the compound was called inactive in assay [11], in [12], in assay [13] and in assay [14].

The record behind these values is PubChem BioAssay (EPA / NIEHS).
